IDE exosite inh: exo-site inhibitors of human IDE, primary screen, biochemical, fluorescence anisotropy, probe displacement; Insulin-degrading enzyme (Homo sapiens), P14735; purified IDE, FL-6b probe fluorescence polarization; hits give low values; z-score at 20 µM; 17,000 tested, 6.3% active; AID 1259349, 2017;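 active = z-score of -3 or lower, meaning strong loss of probe binding signal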;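 note: His-tagged human IDE residues 42-1019 made in E. coli with 30 nM FL-6b probe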
Target sequence (P14735 42-1019 limits assumed): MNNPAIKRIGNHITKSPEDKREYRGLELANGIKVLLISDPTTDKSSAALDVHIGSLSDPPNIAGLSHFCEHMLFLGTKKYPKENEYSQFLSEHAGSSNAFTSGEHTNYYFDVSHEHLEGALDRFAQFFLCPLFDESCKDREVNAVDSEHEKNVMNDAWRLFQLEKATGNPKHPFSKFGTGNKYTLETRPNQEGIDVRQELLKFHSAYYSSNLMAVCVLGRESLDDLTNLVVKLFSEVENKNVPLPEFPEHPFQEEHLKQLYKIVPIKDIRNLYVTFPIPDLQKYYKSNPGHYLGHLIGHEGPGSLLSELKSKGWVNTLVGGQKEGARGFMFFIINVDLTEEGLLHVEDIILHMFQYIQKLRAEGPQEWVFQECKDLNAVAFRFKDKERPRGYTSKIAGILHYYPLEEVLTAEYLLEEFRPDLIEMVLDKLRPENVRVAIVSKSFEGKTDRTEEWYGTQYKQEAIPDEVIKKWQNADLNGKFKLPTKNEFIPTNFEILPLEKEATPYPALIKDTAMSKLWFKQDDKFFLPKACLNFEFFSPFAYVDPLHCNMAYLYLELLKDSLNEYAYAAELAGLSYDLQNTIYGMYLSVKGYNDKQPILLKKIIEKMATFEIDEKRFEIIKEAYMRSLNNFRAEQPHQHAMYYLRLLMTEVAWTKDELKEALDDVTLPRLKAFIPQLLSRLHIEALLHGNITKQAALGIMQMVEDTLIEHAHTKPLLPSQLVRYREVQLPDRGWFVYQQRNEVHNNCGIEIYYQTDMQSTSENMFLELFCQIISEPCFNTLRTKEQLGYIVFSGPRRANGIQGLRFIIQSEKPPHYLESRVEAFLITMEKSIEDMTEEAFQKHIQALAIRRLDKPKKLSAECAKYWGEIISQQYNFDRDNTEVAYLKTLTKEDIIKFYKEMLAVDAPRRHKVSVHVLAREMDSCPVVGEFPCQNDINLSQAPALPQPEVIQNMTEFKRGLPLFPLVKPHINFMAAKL
* hit, by the source's call. The sample as a whole holds a higher share of hits than the screen did.

Results for C(=C\c1ccc(C2[C@@H]3CN(Cc4nccs4)C[C@H]2N3)cc1)/c1ccccc1 (some centres not stated) ?
IDE exosite inh: -2.36

How did COc1ccc(-c2ccc([C@H]3[C@H]4CN(C(=O)c5ccccn5)CC(=O)N4[C@H]3CO)cc2)cc1 do in these assays?
IDE exosite inh: -0.082

Results for COCC(=O)N1CCCCN2[C@H](CO)[C@@H](c3ccc(-c4cccc(C)c4)cc3)[C@H]2C1 ?
IDE exosite inh: -0.661

Results for COc1cc(CN2CC3(CCN(C(=O)Nc4c(C)noc4C)CC3)c3c(n(C)c4cc(OC)ccc34)[C@H]2CO)cc(OC)c1 ?
IDE exosite inh: -3.41*

Results for Cc1ccccc1S(=O)(=O)N1CCCCN2[C@H](CO)[C@@H](c3ccc(-c4cncnc4)cc3)[C@H]2C1 ?
IDE exosite inh: 3.33

Results for Cc1ccccc1-c1ccc([C@H]2[C@@H](CO)N3CCCCN(C(=O)CN4CCOCC4)C[C@H]23)cc1 ?
IDE exosite inh: -9.85*

How did CN(C)CC(=O)N1CC(=O)N2[C@H](CO)[C@@H](c3ccc(-c4ccc(C#N)cc4)cc3)[C@H]2C1 do in these assays?
IDE exosite inh: 0.327

Results for COc1cccc(-c2ccccc2[C@H]2[C@@H](C#N)N(C(=O)Cc3ccccc3)[C@@H]2CO)c1 ?
IDE exosite inh: -1.59

Results for Cc1cccc(S(=O)(=O)N2CCCCN3[C@H](C2)[C@H](c2ccc(-c4cccnc4)cc2)[C@@H]3CO)c1 ?
IDE exosite inh: 1.61

How did O=C(NC1CCCC1)N1CC(=O)N2[C@H](CO)[C@H](c3ccc(-c4cccnc4)cc3)[C@H]2C1 do in these assays?
IDE exosite inh: -2.98

How did Cc1ccc(-c2ccc([C@H]3[C@@H](CO)N4C(=O)CN(C(=O)c5ccc(F)cc5)C[C@H]34)cc2)cc1 do in these assays?
IDE exosite inh: 1.24

What do the screens show for `CCS(=O)(=O)N1CCCCN2[C@H](C1)[C@@H](c1ccc(C#Cc3ccccc3OC)cc1)[C@@H]2CO`?
IDE exosite inh: -9.45*

How did O=C(NC[C@@H]1N[C@@H](CO)[C@@H]1c1ccccc1)c1ccccc1F do in these assays?
IDE exosite inh: 0.951

What do the screens show for `Cc1noc(C)c1NC(=O)Nc1ccc2c(c1)C(=O)N(C)[C@H]1CC[C@@H](CC(=O)N[C@@H]3CCN(Cc4ccccc4)C3)O[C@H]1CO2`?
IDE exosite inh: 0.416

What do the screens show for `C[C@H](NC(=O)C[C@H]1CC[C@@H]2[C@@H](COc3ccc(NC(=O)C4CCOCC4)cc3C(=O)N2C)O1)c1ccccc1`?
IDE exosite inh: -0.799

What do the screens show for `Cn1cnc(S(=O)(=O)N2CCCCN3[C@H](CO)[C@H](c4ccc(-c5ccc(F)cc5)cc4)[C@@H]3C2)c1`?
IDE exosite inh: 3.94

What do the screens show for `CC(C)NC(=O)N1CCCCN2[C@H](C1)[C@@H](c1ccc(C#Cc3ccccc3F)cc1)[C@@H]2CO`?
IDE exosite inh: -5.23*

What do the screens show for `CN(C)C(=O)c1cccc(-c2ccc(C3[C@H]4CNC[C@@H]3N4C(=O)NC3CCCC3)cc2)c1` (some centres not stated)?
IDE exosite inh: 5.66

How did Cc1cccc(-c2ccc([C@@H]3[C@@H](CO)N4CCCCN(S(=O)(=O)c5cn(C)cn5)C[C@H]34)cc2)c1 do in these assays?
IDE exosite inh: -0.699

Results for Cc1cccc(-c2ccc([C@H]3[C@H](CO)N4CCCCN(S(=O)(=O)c5cccc(C)c5)C[C@@H]34)cc2)c1 ?
IDE exosite inh: 1.1

How did O=C(CN1CCOCC1)N1CCCCN2[C@H](C1)[C@H](c1ccc(/C=C/c3ccccc3)cc1)[C@@H]2CO do in these assays?
IDE exosite inh: -8.16*

How did O=C(NC1CCCCC1)N1CC(=O)N2[C@H](C1)[C@@H](c1ccc(-c3ccccc3)cc1)[C@@H]2CO do in these assays?
IDE exosite inh: -9.08*

What do the screens show for `O=C(CCN1CCCCC1)NCC[C@@H]1CC[C@@H](NS(=O)(=O)c2cccc(Cl)c2)[C@H](CO)O1`?
IDE exosite inh: 1.22

What do the screens show for `CCCNC(=O)N1CCC2(CC1)CN(C(=O)CC1CC1)[C@@H](CO)c1c2c2ccc(OC)cc2n1C`?
IDE exosite inh: -1.09

How did C[C@H](CO)N1C[C@H](C)[C@@H](CN(C)C(=O)C2CCCCC2)OCCCC[C@H](C)Oc2ccc(NS(=O)(=O)c3ccccc3)cc2C1=O do in these assays?
IDE exosite inh: 0.219

How did O=C(c1ccccn1)N1CC(=O)N2[C@@H](CO)[C@@H](c3ccc(C#CCc4ccccc4)cc3)[C@@H]2C1 do in these assays?
IDE exosite inh: -4.66*

How did C[C@@H](O)C#Cc1ccc([C@@H]2[C@@H](CO)N3CCCCN(C(=O)c4ccc5c(c4)OCO5)C[C@H]23)cc1 do in these assays?
IDE exosite inh: 0.404

How did N#C[C@H]1N[C@H](CO)[C@@H]1c1ccc(C2=CCCC2)cc1 do in these assays?
IDE exosite inh: 0.0442

How did CC(C)NC(=O)N1CCCCN2[C@H](CO)[C@@H](c3ccc(Br)cc3)[C@@H]2C1 do in these assays?
IDE exosite inh: 1.68

What do the screens show for `COc1cccc(C(=O)Nc2ccc3c(c2)C(=O)N(C)[C@@H]2CC[C@@H](CC(=O)N[C@@H](C)c4ccccc4)O[C@H]2CO3)c1`?
IDE exosite inh: -0.769

Results for COc1ccccc1-c1ccc([C@H]2[C@@H](CO)N(C(=O)NC(C)C)[C@H]2C#N)cc1 ?
IDE exosite inh: -16.3*

What do the screens show for `CC(C)NC(=O)N1CC(=O)N2[C@H](CO)[C@@H](c3ccc(C#CCN(C)C)cc3)[C@H]2C1`?
IDE exosite inh: 3.54

How did COCC(=O)N1[C@H](CO)[C@H](c2ccccc2C2=CCCC2)[C@@H]1C#N do in these assays?
IDE exosite inh: 0.805

What do the screens show for `COc1cccc(-c2ccc([C@@H]3[C@@H](C#N)N(C(=O)c4ccccn4)[C@@H]3CO)cc2)c1`?
IDE exosite inh: -4.98*

What do the screens show for `C/C=C/c1ccc([C@H]2[C@@H](CO)N(CC3CCCC3)[C@H]2CNC(=O)NC(C)C)cc1`?
IDE exosite inh: 1.09

How did OC[C@H]1[C@H](c2ccc(C#Cc3ccccc3F)cc2)[C@H]2CN(Cc3cncnc3)CCCCN21 do in these assays?
IDE exosite inh: -5.7*

What do the screens show for `CCS(=O)(=O)N1CC2(C1)[C@@H](c1ccccc1)[C@@H](CO)N2Cc1ccccn1`?
IDE exosite inh: 0.0237

Results for COc1ccc(S(=O)(=O)Nc2ccc3c(c2)CC(=O)N([C@H](C)CO)C[C@H](C)[C@H](CN(C)C(=O)Nc2c(C)noc2C)O3)cc1 ?
IDE exosite inh: 1.14

Results for C[C@@H]1CCCCO[C@H](CN(C)C(=O)Nc2cccc3ccccc23)[C@@H](C)CN([C@@H](C)CO)C(=O)c2cc(NC(=O)CCC(F)(F)F)ccc2O1 ?
IDE exosite inh: 0.718

Results for O=C(Nc1ccccc1)N1CCCCN2[C@H](CO)[C@H](c3ccc(-c4ccncc4)cc3)[C@H]2C1 ?
IDE exosite inh: 2.57

What do the screens show for `O=C(c1ccccn1)N1CC(=O)N2[C@H](CO)[C@H](c3ccc(C#Cc4ccccc4)cc3)[C@@H]2C1`?
IDE exosite inh: -5.83*

How did COc1cc(CN2CC3(CN(C(=O)CN4CCOCC4)C3)c3c(n(C)c4cc(OC)ccc34)[C@H]2CO)cc(OC)c1 do in these assays?
IDE exosite inh: -0.492

How did C/C=C/c1ccc([C@@H]2[C@@H](CO)N(C(C)=O)[C@H]2CN(CCC)C(C)=O)cc1 do in these assays?
IDE exosite inh: 4.83

What do the screens show for `COCC(=O)Nc1ccc2c(c1)C(=O)N(C)[C@@H]1CC[C@@H](CC(=O)N3CCc4ccccc4C3)O[C@@H]1CO2`?
IDE exosite inh: -0.888

What do the screens show for `N#C[C@@H]1[C@H](c2ccc(C#CCC3CCCC3)cc2)[C@@H](CO)N1C(=O)CN1CCOCC1`?
IDE exosite inh: 2.46
